The whole screen tested about 53,000 sequences, of which about 3,700 (7%) were called active.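 How the source made its calls: active means gene knockdowns whose robust z-score for IL-1 alpha signal is at least 2 or at most -2, so actives lie on both sides; inactive means the rest.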 The entries come from a sample that favours actives as a whole.
Assay: Components of the Cytosolic LPS Sensing Pathway: Gene Identification via Genome-wide siRNA Screen;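 further: robust z of the log signal after scaling to non-targeting control siRNA wells of the plate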
Settings: RAW264.7 macrophages, IL-1a HTRF, actives lie on both sides, screened at 100 nM (by protocol), cells primed 5 h with Pam3CSK4 first
Outline: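 RAW264.7; siRNA 100 nM final, RNAiMAX, 48h 37 degrees C; Pam3CSK4 5 h; LipidA + TransIT-TKO 24 h; IL-1a HTRF; CellTiter-Glo viability; robust z vs negative-control median.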

Sequence | z-score
GCUAUCCAGAUUGGUGUUATT against Tatdn1 | 1.7 (inactive)
GGAACCUGAAAAUGUAUGUTT against Cxcl10 | 0.988 (inactive)
CCAUCCUAGCUGUGGUAAGTT against Olfr554 | 1.32 (inactive)
CCAGGAGGAUACAAUCCCUTT against Rgs3 | -3.38 (active)
GCAUGUUCGCACGUGUCAATT against 5330439B14Rik | -1.05 (inactive)
GGACGAGAACGAUAAUUACTT against Dsc2 | 0.335 (inactive)
GGGAUGCAUCAAAAUACAATT against Pdk3 | 4.82 (active)
CCCUUGAUUACACCACAGUTT against Cfc1 | -2.6 (active)
CCAUGAAGAACAAGAAAACTT against 1700010D01Rik | 0.239 (inactive)
GCACUGAGCUUGACAAAGATT against Upp2 | -0.174 (inactive)
GGUGGAGUUCGUGUUGAGCTT against Slc6a11 | -0.527 (inactive)
GGUCUUGGAUGCAAACGAUTT against Pcdhga2 | 0.518 (inactive)
GGGUUAUGGAUUUGAAGUGTT against Tmem131l | 1.3 (inactive)
AGUGAAACUAAACUGGAGUTT against 2610318N02Rik | 1.41 (inactive)
CCAGAUAAGCCUCAUCAAUTT against Scn5a | -0.163 (inactive)
GGAACCAAGCCAUGAUUUUTT against Mrgprb2 | 0.646 (inactive)
GGAAGAGCAGGAGGAAACATT against Mea1 | -2.01 (active)
CCCUUCUCUGAUUGUCUGATT against Lce3b | -0.452 (inactive)
GGAGAAGAACUAAAACUUATT against Bbs7 | 0.846 (inactive)
GGACAACUCAGAUUGGACUTT against Adprhl2 | -1.22 (inactive)
GGUUUGAGGUAACACUAGATT against Vps39 | -0.125 (inactive)
GCAACACAUUUGAACCACUTT against Usp15 | -1.79 (inactive)
GCAGUGAUCCGGAACAAAUTT against Tmc3 | -0.455 (inactive)

Sequence | z-score
GCUUCUCUACACCACAGACTT against Olfr796 | -0.0426 (inactive)
GCCUACAUUCACUCACUCCTT against Olfr1061 | -0.016 (inactive)
CCAACCAAAGAUGAAUUGUTT against Usp19 | -0.445 (inactive)
CGUGUGAAGUAAAGAUGUUTT against Mrpl57 | 0.212 (inactive)
GCUUUGACUGGAAUGACGGTT against Pex7 | -2.2 (active)
GGCUUGGUGAGCUACCUACTT against Wdr62 | -0.839 (inactive)
GGCAAUGGUUCAGCAGUGGTT against Eef1e1 | -0.564 (inactive)
CCCAGACGAGAACUGUAUCTT against Sqor | -0.0381 (inactive)
CCAGUACAGAUGUGUUAAATT against N4bp2l2 | 1.68 (inactive)
GCAAAUGAGAGGUCUGUUGTT against Olfr1024 | -2.52 (active)
GGAAAUAGUUGGUUUUGAATT against Slfn1 | -1.95 (inactive)
GGCCUCACAGUGCUUUCUCTT against Olfr1232 | 0.0779 (inactive)
GGAGGAACACAAGAUUUUCTT against Ppp2r5c | -0.322 (inactive)
CGUGGUCAGCGAGAGAGAATT against Sohlh1 | 1.19 (inactive)
GCAGGACAACCAGCUGGUATT against Tmem107 | 3.43 (active)
GGUCCUCAAGAUCUUUGUGTT against Extl1 | 0.0445 (inactive)
ACAUGACAAACAACACUAUTT against Olfr960 | -0.891 (inactive)
GGACUUGAAAUUAGCAAAATT against Arhgef3 | -0.0218 (inactive)
CCAUAUGGCUUGUGGCAGATT against Scn1b | -0.245 (inactive)
GGCUACAGAAGCUACUAAATT against Akr1c6 | 1.23 (inactive)
GUUUCCAUAUCCUUUAAGUTT against Lilr4b | 1.23 (inactive)
CCCGAAGAGCAAAAAAGAUTT against 1110004F10Rik | -1.5 (inactive)
GGGAAAAACUCUGUGUGUATT against Coasy | -0.25 (inactive)

Sequence | z-score
GGUCUUCUACUCCUUCUCATT against Slc6a19 | -2.09 (active)
GGAAGUAGGACUAGCCAUCTT against Akr1c6 | 3.37 (active)
GGGACAUAUUGUUUCCCUUTT against Tmco5b | 0.777 (inactive)
GGCUGGACACUGAGAAAAATT against Adcy4 | 1.63 (inactive)
GGAAGAAGCAACCACAUUCTT against Evl | 0.898 (inactive)
GCUGCACGAUGCAUGGUUUTT against Asic3 | 1.43 (inactive)
GGAAUCCUUGGACCUGAGGTT against Tnni3 | -2.11 (active)
GGUUCUCGUGUGGCACACUTT against B3gat2 | 0.126 (inactive)
CGACAAGGGUUUUUAUUCUTT against Smcr8 | -0.414 (inactive)
GCUGUUACUCAGCAGAGAGTT against Bach2 | -1.02 (inactive)
GGUGGUAAAUCGAAUUGUUTT against Tmem185b | -0.171 (inactive)
GGCCUCAGUUGGACUUGAATT against Scn10a | -0.352 (inactive)
GGCUUAUGUGAUUUUGAUUTT against Gpr63 | -0.628 (inactive)
CGAUCGAAAUCAAGUCGAUTT against Septin9 | 0.415 (inactive)
GGAUUUCUACAGGGUGUAUTT against Trim8 | -1.19 (inactive)
CCCAUGUCGUGACAUCACATT against Slc26a7 | -2.93 (active)
GCUGUCUGAUUCUGAGGUGTT against Slc6a1 | 2 (active)
GGAGAAAUACAACUGAAAATT against Pcdhb7 | -0.0269 (inactive)
GCCAGGAAUAGUGAUUAUUTT against Atp11c | -1.19 (inactive)
GGUGUGCCUAUGUUAUAGUTT against Slc13a5 | -0.982 (inactive)
AAAGGACUGCCUAAGACAATT against Vmn1r203 | -0.921 (inactive)
GCACGAUGUACCUGAAUCUTT against Ifitm5 | 0.387 (inactive)
